Measured values from PubChem BioAssay (NCI).
This is part of a sample that, as a whole, favours compounds with a hit. Of some 79,000 tested, about 15% had one in any assay. No stated cut-off is given here; in the data, active means growth inhibition above about 70%; inactive means the rest.

How the values were obtained:
[1] = NCI Yeast Anticancer Drug Screen. Data for the rad50 strain (AID 155);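 further: 0% = growth of vehicle-only cultures of the same strain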; conditions: S. cerevisiae rad50 strain growth inhibition; at 50.0 µM; stronger effect = higher value
Method in brief: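 Cells are treated with compound, grown, and their growth is then scored against vehicle-only cultures of the same repair-deficient yeast strain.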

[2] = NCI Yeast Anticancer Drug Screen. Data for the mec2-1 strain (AID 157); conditions: S. cerevisiae mec2-1 strain, at 50.0 µM, stronger effect = higher value
Method in brief: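 Readout is yeast growth inhibition, normalised to vehicle-treated controls, in the mec2-1 strain exposed to compound.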

[3] = NCI Yeast Anticancer Drug Screen. Data for the sgs1 mgt1 strain (AID 161);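 further: 0% = growth of cultures given vehicle only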; conditions: S. cerevisiae sgs1 mgt1 strain, at 50.0 µM, stronger effect = higher value
Method in brief: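 Compounds are added to genetically altered yeast, and growth is compared with cultures given vehicle alone to give percent inhibition.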

[4] = NCI Yeast Anticancer Drug Screen. Data for the cln2 rad14 strain (AID 165);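 further: 0% = growth equal to vehicle treated cultures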; conditions: S. cerevisiae cln2 rad14 strain, at 50.0 µM, stronger effect = higher value
Method in brief: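 Relative to vehicle controls, growth inhibition of compound-treated cln2 rad14 yeast was recorded.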

[5] = NCI Yeast Anticancer Drug Screen. Data for the bub3 strain (AID 167); conditions: S. cerevisiae bub3 mutant strain, at 50.0 µM, stronger effect = higher value
Method in brief: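 Part of a panel of yeast mutants defective in DNA damage repair or cell cycle regulation. Each strain is grown with compound, and inhibition is calculated relative to solvent-treated cultures.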

[6] = NCI Yeast Anticancer Drug Screen. Data for the mlh1 rad18 strain (AID 175); conditions: S. cerevisiae mlh1 rad18 strain growth inhibition; at 50.0 µM; stronger effect = higher value
Method in brief: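 Test agents were incubated with a yeast strain of defined genotype (DNA damage repair defect). Inhibition of growth was derived by comparison with vehicle-exposed cultures.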

Measured: growth inhibition

Cc1ccc(NC(=O)C(=O)CC(=O)c2c(C)n([O-])c3ccccc3[n+]2=O)cc1C
inactive: [1] -6.2% | [2] -1.55% | [3] 1.25% | [4] 9.35% | [5] 0.2% | [6] 11.9%

CCC(C(C)O)[N+](=O)[O-] (stereo unspecified)
inactive: [1] 32.8% | [2] -1.1% | [3] 10% | [4] 4.15% | [5] 7.25% | [6] 7.75%

CC1(c2ccccc2)OCCCO1
inactive: [1] -11.3% | [2] -7.15% | [3] -10.8% | [4] 0.65% | [5] -2.5% | [6] -0.8%

Nc1ccc(OCC(O)CN2CCN(c3ccccc3)CC2)cc1 (stereo unspecified)
inactive: [1] 7.45% | [2] 4.15% | [3] 6.65% | [4] -3.85% | [5] 10.6% | [6] 4.1%

N#CN=C(N(Cc1ccccc1)Cc1ccccc1)N(Cc1ccccc1)Cc1ccccc1
inactive: [1] -3.65% | [2] -12.4% | [3] -18.6% | [4] 20.6% | [5] 12.4% | [6] -14.1%

CC1(C)OC2OC(C3CC3)C(OCc3ccccc3)C2O1 (stereo unspecified)
inactive: [1] -4.35% | [2] -1.05% | [3] -7.55% | [4] -16% | [5] -10.7% | [6] -6.5%

CSc1nc[nH]c1C(N)=S
inactive: [1] -13.1% | [2] 3% | [3] 2.6% | [4] -7.4% | [5] -24.4% | [6] 8.7%

CCC/C(=N/NC(=O)C(N)=O)C(CC)C(=O)CCC(=O)N(Cc1ccccc1)Cc1ccccc1 (stereo unspecified)
inactive: [1] -17.6% | [2] -15.6% | [3] -26.6% | [4] 10.8% | [5] -10.4% | [6] -21.3%

Cc1noc2c1C(=O)CCC2
inactive: [1] -3.3% | [2] -5.45% | [3] 17.8% | [4] 11.2% | [5] 21.2% | [6] 7.05%

O=[N+]([O-])c1cc2c(cc1Cl)C1C(C3C2C2(Cl)C(Cl)=C(Cl)C3(Cl)C2(Cl)Cl)C2(Cl)C(Cl)=C(Cl)C1(Cl)C2(Cl)Cl (stereo unspecified)
inactive: [1] 24.4% | [2] 9.6% | [3] 30.2% | [4] 24.2% | [5] 20.6% | [6] 18%

C/C=C/C(=O)N(CC)CC
inactive: [1] 9% | [2] -4.25% | [3] 3.75% | [4] 1.65% | [5] -24.9% | [6] 10.8%

O=C(c1ccccc1)C(c1ccccc1)C1(O)C(=O)Nc2ccc(Br)cc21 (stereo unspecified)
inactive: [1] 0.9% | [2] 7.35% | [3] -0.15% | [4] 16.1% | [5] 54.9% | [6] 7.1%

CC12CC3CC/C(=N\O)C(C1)C3(N1CCOCC1)C/C2=N/O (stereo unspecified)
inactive: [1] -22.2% | [2] -16.7% | [3] -10.2% | [4] 0.3% | [5] -14.8% | [6] 8.8%

CC(O)CCC(C)O (stereo unspecified)
inactive: [1] -19.1% | [2] -24.2% | [3] -4.5% | [4] -4.95% | [5] 1.85% | [6] 10.2%

c1ccc(-c2cn3c(nc4ccccc43)c(-c3ccccc3)n2)cc1
inactive: [1] -44.6% | [2] -7.15% | [3] -29.1% | [4] -1.15% | [5] -4.3% | [6] -41.9%

N[C@H](C(=O)O)[C@H]1ON=C(Cl)[C@@H]1O
inactive: [1] 7.4% | [2] 4.55% | [3] 7.25% | [4] 16.6% | [5] 11.3% | [6] -2.15%

O=c1[nH]c(=O)c2ncn(-c3ccc(Cl)cc3)c2[nH]1
inactive: [1] -7.35% | [2] -20.9% | [3] 7.1% | [4] -37.5% | [5] -24.4% | [6] -8.3%

CCC(SC)C(=O)N(C)c1ccccc1 (stereo unspecified)
inactive: [1] -8.5% | [2] -15.3% | [3] 1.25% | [4] -10.3% | [5] -13.1% | [6] -3%

CCCCCCC1N(C(C#N)c2ccccc2)CCCN1C(C#N)c1ccccc1 (stereo unspecified)
inactive: [1] 19.8% | [2] 14.2% | [3] 16.6% | [4] 7.6% | [5] 2.4% | [6] 36.4%

N#CC(CCc1ccccc1[N+](=O)[O-])(CCc1ccccc1[N+](=O)[O-])C(N)=O
inactive: [1] 19.3% | [2] 5.55% | [3] 24.4% | [4] -18.4% | [5] 16.6% | [6] 39.1%

CCOC(=O)C(C(C)=O)C(CC(=O)OC)NC(=O)OCc1ccccc1 (stereo unspecified)
inactive: [1] -24.5% | [2] -21.9% | [3] -60.6% | [4] -57.2% | [5] -32.2% | [6] -35.5%

CC(C)(C)[Si](C)(C)OCC1CCC(n2cnc3c(N)ncnc32)O1 (stereo unspecified)
inactive: [1] 19.7% | [2] -3.1% | [3] -6.2% | [4] -4.7% | [5] -1.95% | [6] 6.7%

CC(C)c1cccc(C(C)C)c1NC(=O)C(=O)C(C(=O)c1ccccc1-c1ccccc1)C1OC(=O)c2ccccc21 (stereo unspecified)
inactive: [1] 8.2% | [2] 3.8% | [3] 19.6% | [4] -49.2% | [5] -3.05% | [6] 8%

CCC(c1ccc(OCC(=O)N2CC2)cc1)C(CC)c1ccc(OCC(=O)N2CC2)cc1 (stereo unspecified)
inactive: [1] 11.8% | [2] 10.3% | [3] 13.5% | [4] 17.8% | [5] -0.35% | [6] 1.75%

COc1cccc(Nc2sc(C(=O)c3cc4cc(Cl)ccc4o3)c(N)c2C#N)c1
inactive: [1] -11.1% | [2] -8.65% | [3] -20.6% | [4] -2.75% | [5] -3.55% | [6] -7.55%

COc1ccc(C(=O)c2ccccc2C(=O)c2ccc(OC)cc2)cc1
inactive: [1] -22.1% | [2] 16.1% | [3] -1.4% | [4] -37.8% | [5] -7.7% | [6] 6.95%

N#CCCCOc1ccccc1
inactive: [1] -14.2% | [2] -13.6% | [3] 16.4% | [4] -6.7% | [5] -2.05% | [6] 5.4%

O=NN(C(=O)NCCCl)c1[nH]c(=O)ncc1I
inactive: [1] -8.65% | [2] -9.7% | [3] -13.9% | [4] -25.2% | [5] 3.05% | [6] -6.1%

CCCCC1C2C(S(=O)(=O)c3ccccc3)=NOC2C=CN1C(C)=O (stereo unspecified)
inactive: [1] -6.4% | [2] -9% | [3] 1.55% | [4] 7.55% | [5] 3.25% | [6] 10.3%

CS(=O)(=O)NCC1OC(n2cnc3c(N)ncnc32)C(O)C1O (stereo unspecified)
inactive: [1] 12.2% | [2] -9.3% | [3] 19% | [4] -5.95% | [5] 30.5% | [6] 1.8%

CC(C)(CS(C)(=O)=O)C(=O)O
inactive: [1] 2.5% | [2] -18.9% | [3] 3.05% | [4] -7.55% | [5] -2.05% | [6] 4.65%

CC1(C)CC2(C)NCCN2C(=S)N1 (stereo unspecified)
inactive: [1] 3.25% | [2] 2.3% | [3] 15.8% | [4] 12.2% | [5] -5.45% | [6] -7.8%

O=C1NCC/C1=C\c1ccc(Cl)c(Cl)c1
inactive: [1] 9.4% | [2] -12.4% | [3] -10.3% | [4] -17.6% | [5] -7.7% | [6] -13.5%

C=C1C(=O)O[C@H]2C3OC3(C)CC/C=C(/C(=O)OC)[C@@H](OC(C)=O)[C@H](OC(=O)C3(C)OC3C)[C@H]12 (stereo partly specified)
inactive: [1] 12.6% | [2] 31.8% | [3] 13.5% | [4] 22.4% | [5] 5.55% | [6] 8.85%

Oc1ccc2ccccc2c1CNC1CCCCC1
inactive: [1] -9.05% | [2] -18.9% | [3] -9.05% | [4] -26.1% | [5] 29.7% | [6] -26.6%

COc1c(C(=O)O)ccc(C(=O)NCCCCCN(O)C(=O)CCC(=O)NCCCCCN(O)C(=O)CCC(=O)NCCCCCN(O)C(C)=O)c1OC
inactive: [1] -7.25% | [2] 4.25% | [3] -5.35% | [4] -24.9% | [5] -0.6% | [6] -28.4%

N#CNC(N)=Nc1ccc(Cl)cc1
inactive: [1] 5.35% | [2] 7.5% | [3] -27.9% | [4] 19.6% | [5] -19.6% | [6] -17.4%

O=c1ccn(Cc2ccccc2)c(=O)[nH]1
inactive: [1] 25.6% | [2] -10.3% | [3] 4.35% | [4] -29.4% | [5] -3.95% | [6] 21.9%

CCOC(=O)C1SC(=Nc2ccc(C)c(C)c2)N=C1C (stereo unspecified)
inactive: [1] -20.2% | [2] -7.4% | [3] -22.4% | [4] 19.7% | [5] 4.85% | [6] 7.15%

C=CC1C(C[C@@H]2c3cc(O)c(O)cc3CCN2C(C)=O)C(C(=O)OC)=CO[C@H]1OC1OC(CO)C(O)C(O)C1O (stereo partly specified)
inactive: [1] -1.15% | [2] -38.4% | [3] -32.8% | [4] 14.8% | [5] -35% | [6] 19.4%

O=CNn1cn[nH]c1=S
inactive: [1] 1.9% | [2] -2.65% | [3] -17.6% | [4] 4.25% | [5] 8.75% | [6] 6.95%
